Experimental data as given in PubChem BioAssay AID1159580 (chemical genetic matrix, 2015).
About 2,000 (36%) of roughly 5,500 compounds were called active. Not shown: some 18% with an inconclusive outcome. No stated cut-off is given here; in the data, active means normalized growth mostly below about 0.91 (no sharp cut-off); inconclusive means no clear call, values can overlap the other calls; inactive means mostly above about 0.92. The list shows a part of the results.

Assay: chemical genetic growth profiling, strain panel (AID 1159580);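 further: tested at 20 µM; growth read once vehicle control cultures reached saturation at 30 °C; 1 = growth at the plate median or of vehicle wells; lower values mean less growth of the strain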
Details: growth OD

Measured: normalized growth

COc1ccc(NS(=O)(=O)c2ccc(N)cc2)nn1
inactive: S. cerevisiae deletion strains, locus YKL009W, strain mrt4, hits give low values 1 | S. cerevisiae deletion strains, locus YKL068W, hits give low values 0.997 | S. cerevisiae deletion strains, locus YKL085W, strain MDH1 (second series), hits give low values 0.999 | S. cerevisiae deletion strains, locus YKL085W, strain MDH1, hits give low values 0.999 | S. cerevisiae deletion strains, locus YKL160W, strain elf1, hits give low values 0.984 | S. cerevisiae deletion strains, locus YKL190W, strain CNB1, hits give low values 1.02 | S. cerevisiae deletion strains, locus YKR001C, strain vps1, hits give low values 0.985 | S. cerevisiae deletion strains, locus YKR026C, strain gcn3, hits give low values 1.01 | S. cerevisiae deletion strains, locus YKR091W, strain srl3, hits give low values 0.993 | S. cerevisiae deletion strains, locus YLL001W, strain dnm1, hits give low values 0.967 | S. cerevisiae deletion strains, locus YLL026W, hits give low values 0.997 | S. cerevisiae deletion strains, locus YLL041C, strain sdh2, hits give low values 0.993 | S. cerevisiae deletion strains, locus YLR027C, strain aat2, hits give low values 1 | S. cerevisiae deletion strains, locus YLR039C, strain RIC1, hits give low values 1.01 | S. cerevisiae deletion strains, locus YLR058C, strain SHM2, hits give low values 1.03 | S. cerevisiae deletion strains, locus YLR102C, strain apc9, hits give low values 0.986 | S. cerevisiae deletion strains, locus YLR113W, strain HOG1, hits give low values 1.01 | S. cerevisiae deletion strains, locus YLR221C, strain rsa3, hits give low values 0.989 | S. cerevisiae deletion strains, locus YLR258W, strain gsy2, hits give low values 0.971 | S. cerevisiae deletion strains, locus YLR262C, strain YPT6 (second series), hits give low values 1.02 | S. cerevisiae deletion strains, locus YLR262C, strain YPT6, hits give low values 1.06 | S. cerevisiae deletion strains, locus YLR268W, strain sec22, hits give low values 0.99 | S. cerevisiae deletion strains, locus YLR320W, strain mms22, hits give low values 0.961 | S. cerevisiae deletion strains, locus YLR330W, strain CHS5, hits give low values 1.01 | S. cerevisiae deletion strains, locus YLR342W, strain FKS1 (second series), hits give low values 1.01 | S. cerevisiae deletion strains, locus YLR342W, strain FKS1, hits give low values 0.963 | S. cerevisiae deletion strains, locus YLR357W, strain rsc2, hits give low values 0.945 | S. cerevisiae deletion strains, locus YLR370C, strain arc18, hits give low values 0.999 | S. cerevisiae deletion strains, locus YLR371W, strain rom2, hits give low values 0.983 | S. cerevisiae deletion strains, locus YLR384C, strain iki3, hits give low values 1.02 | S. cerevisiae deletion strains, locus YLR418C, strain cdc73, hits give low values 1 | S. cerevisiae deletion strains, locus YML016C, strain PPZ1, hits give low values 1.02 | S. cerevisiae deletion strains, locus YML032C, strain rad52, hits give low values 0.994 | S. cerevisiae deletion strains, locus YML120C, strain ndi1, hits give low values 1 | S. cerevisiae deletion strains, locus YML124C, strain tub3, hits give low values 0.994 | S. cerevisiae deletion strains, locus YMR058W, strain fet3, hits give low values 1.01 | S. cerevisiae deletion strains, locus YMR078C, strain ctf18, hits give low values 0.997 | S. cerevisiae deletion strains, locus YMR125W, strain sto1, hits give low values 1.01 | S. cerevisiae deletion strains, locus YMR129W, hits give low values 0.989 | S. cerevisiae deletion strains, locus YMR205C, strain PFK2, hits give low values 0.986 | S. cerevisiae deletion strains, locus YMR223W, strain ubp8, hits give low values 0.99 | S. cerevisiae deletion strains, locus YMR231W, strain pep5, hits give low values 0.994 | S. cerevisiae deletion strains, locus YMR307W, strain GAS1, hits give low values 1.01 | S. cerevisiae deletion strains, locus YNL067W, strain RPL9B, hits give low values 1.03 | S. cerevisiae deletion strains, locus YNL071W, strain lat1, hits give low values 1 | S. cerevisiae deletion strains, locus YNL128W, strain TEP1, hits give low values 1.02 | S. cerevisiae deletion strains, locus YNL153C, strain GIM3, hits give low values 1.04 | S. cerevisiae deletion strains, locus YNL183C, strain NPR1, hits give low values 0.935 | S. cerevisiae deletion strains, locus YNL209W, strain ssb2, hits give low values 1.01 | S. cerevisiae deletion strains, locus YNL233W, strain BNI4, hits give low values 1.03 | S. cerevisiae deletion strains, locus YNL248C, strain rpa49, hits give low values 0.994 | S. cerevisiae deletion strains, locus YNL250W, strain rad50, hits give low values 0.984 | S. cerevisiae deletion strains, locus YNL271C, strain bni1, hits give low values 0.983 | S. cerevisiae deletion strains, locus YNL298W, strain CLA4, hits give low values 0.981 | S. cerevisiae deletion strains, locus YNL307C, strain MCK1, hits give low values 0.993 | S. cerevisiae deletion strains, locus YNL322C, strain KRE1 (second series), hits give low values 0.974 | S. cerevisiae deletion strains, locus YNR049C, strain mso1, hits give low values 0.999 | S. cerevisiae deletion strains, locus YNR052C, strain pop2, hits give low values 0.987 | S. cerevisiae deletion strains, locus YOL006C, strain TOP1, hits give low values 1.09 | S. cerevisiae deletion strains, locus YOL012C, strain htz1 1.23 | S. cerevisiae deletion strains, locus YOL147C, strain pex11, hits give low values 0.99 | S. cerevisiae deletion strains, locus YOR001W, strain rrp6, hits give low values 1 | S. cerevisiae deletion strains, locus YOR061W, strain CKA2, hits give low values 1.02 | S. cerevisiae deletion strains, locus YOR069W, strain VPS5, hits give low values 1.01 | S. cerevisiae deletion strains, locus YOR070C, strain gyp1, hits give low values 1 | S. cerevisiae deletion strains, locus YOR080W, strain dia2, hits give low values 1 | S. cerevisiae deletion strains, locus YOR083W, strain WHI5, hits give low values 0.947 | S. cerevisiae deletion strains, locus YOR106W, strain vam3, hits give low values 1 | S. cerevisiae deletion strains, locus YOR136W, strain idh2, hits give low values 0.996 | S. cerevisiae deletion strains, locus YOR144C, strain elg1, hits give low values 0.992 | S. cerevisiae deletion strains, locus YOR184W, strain ser1, hits give low values 0.996 | S. cerevisiae deletion strains, locus YOR231W, strain MKK1, hits give low values 0.998 | S. cerevisiae deletion strains, locus YOR265W, strain rbl2, hits give low values 1 | S. cerevisiae deletion strains, locus YOR270C, strain vph1, hits give low values 1.05 | S. cerevisiae deletion strains, locus YOR290C, strain snf2, hits give low values 0.991 | S. cerevisiae deletion strains, locus YOR316C, strain cot1, hits give low values 0.985 | S. cerevisiae deletion strains, locus YPL051W, strain arl3, hits give low values 0.976 | S. cerevisiae deletion strains, locus YPL055C, strain LGE1, hits give low values 1.07 | S. cerevisiae deletion strains, locus YPL078C, strain atp4, hits give low values 0.994 | S. cerevisiae deletion strains, locus YPL106C, strain sse1, hits give low values 0.96 | S. cerevisiae deletion strains, locus YPL240C, strain hsp82, hits give low values 1 | S. cerevisiae deletion strains, locus YPL241C, strain CIN2, hits give low values 1.01 | S. cerevisiae deletion strains, locus YPL256C, strain CLN2, hits give low values 0.985 | S. cerevisiae deletion strains, locus YPR119W, strain clb2, hits give low values 0.997 | S. cerevisiae deletion strains, locus YPR141C, strain kar3, hits give low values 0.988 | S. cerevisiae deletion strains, locus YPR163C, strain tif3, hits give low values 0.99 | S. cerevisiae deletion strains, locus YPR167C, strain met16, hits give low values 0.992 | S. cerevisiae deletion strains, strain wtn01, hits give low values 0.986 | S. cerevisiae strains, strain wild type, hits give low values 1.01
